Reference: PubChem BioAssay (EPA / NIEHS)
Active and inactive are the calls of the source. How the source made its calls: active means hit-call score of the fitted dose curve at least 0.9, where 1 is the maximum; inactive means score below 0.9.

Experiments:
[1] = read-out: TIMP metallopeptidase inhibitor 2 (TIMP2), TIMP2 (gene 7077); assay: BSK_KF3CT_TIMP2: BioMAP Diversity Plus: KF3CT Assay for TIMP metallopeptidase inhibitor 2 (TIMP2) Biomarker Activity (AID 2283071); settings: primary human keratinocytes with fibroblasts; actives raise or lower the signal
How it was run: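 Co-culture of human primary keratinocytes and foreskin fibroblasts, measured 24 h after chemical dosing. TIMP-2 quantified by ELISA and fitted in both directions relative to DMSO. Cytotoxicity checked in parallel cultures by SRB total-protein staining.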

[2] = read-out: Transforming growth factor beta 1 (TGFb1), TGFB1 (gene 7040); assay: BSK_KF3CT_TGFb1: BioMAP Diversity Plus: KF3CT Assay for Transforming growth factor beta 1 (TGFb1) Biomarker Activity (AID 2283072); settings: primary human keratinocytes with fibroblasts; actives raise or lower the signal
How it was run: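 Human keratinocyte/foreskin fibroblast co-culture; TGF-b1 measured by ELISA 24 h after dosing, fitted bidirectionally versus DMSO. Cytotoxicity checked in parallel cultures by total protein (SRB staining, 560 nm).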

[3] = read-out: C-C motif chemokine 2 (Homo sapiens) (UniProt P13500); assay: BSK_KF3CT_MCP1: BioMAP Diversity Plus: KF3CT Assay for Monocyte Chemoattractant Protein 1 (MCP1/CCL2) Biomarker Activity (AID 2283073); settings: primary human keratinocytes with fibroblasts; actives raise or lower the signal
How it was run: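 Human keratinocyte plus foreskin fibroblast primary co-culture exposed to chemical for 24 h. MCP-1 levels measured by ELISA. Bidirectional curve fitting relative to DMSO negative control as baseline.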

[4] = read-out: Matrix Metallopeptidase 9 (MMP9), MMP9 (gene 4318); assay: BSK_KF3CT_MMP9: BioMAP Diversity Plus: KF3CT Assay for Matrix Metallopeptidase 9 (MMP9) Biomarker Activity (AID 2283074); settings: primary human keratinocytes with fibroblasts; actives raise or lower the signal
How it was run: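 Keratinocyte plus foreskin fibroblast human primary skin co-culture was dosed with chemical and MMP-9 was quantified by ELISA 24 h later. Bidirectional curve fitting used DMSO as negative control and activity baseline.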

CD40, CD40 (gene 958) [5] = assay: BSK_LPS_CD40: BioMAP Diversity Plus: LPS Assay for CD40 Biomarker Activity (AID 2283076); settings: primary human HUVEC with PBMC; actives raise or lower the signal
How it was run: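 Primary human umbilical vein endothelial cells co-cultured with peripheral blood mononuclear cells, LPS-stimulated, were dosed with chemical and read 24 h later. CD40 levels were measured by ELISA and fitted bidirectionally against DMSO as negative control and baseline.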

[6] = read-out: E-selectin (Homo sapiens) (UniProt P16581); assay: BSK_LPS_Eselectin: BioMAP Diversity Plus: LPS Assay for Eselectin Biomarker Activity (AID 2283077); settings: primary human HUVEC with PBMC; actives raise or lower the signal
How it was run: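 Human umbilical vein endothelial cells co-cultured with peripheral blood mononuclear cells under LPS stimulation; E-selectin measured by ELISA 24 h after chemical dosing. Activity fitted bidirectionally against DMSO as negative control and baseline.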

[7] = read-out: Interleukin-8 (IL8), CXCL8 (gene 3576); assay: BSK_LPS_IL8: BioMAP Diversity Plus: LPS Assay for Interleukin-8 (IL8) Biomarker Activity (AID 2283078); settings: primary human HUVEC with PBMC; actives raise or lower the signal
How it was run: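 Human umbilical vein endothelial cells co-cultured with PBMC were stimulated with LPS; IL-8 levels were measured by ELISA 24 h after chemical dosing. Activity was fitted bidirectionally against DMSO as negative control and baseline.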

[8] = BSK_LPS_SRB: Viability Assessment in the BioMAP Diversity Plus: LPS Assay (AID 2283079); settings: primary human HUVEC with PBMC;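 further: total protein by sulforhodamine B absorbance as a cytotoxicity measure; measured one day after compound addition; fitted in both directions against DMSO so loss or gain of signal counts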
How it was run: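 Human umbilical vein endothelial cells co-cultured with PBMC (LPS system) were dosed for 24 h. Total protein was stained with 0.1% sulforhodamine B after 10% TCA fixation, read at 560 nm, and fitted bidirectionally against DMSO baseline.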

[9] = read-out: Interleukin-1 alpha (IL1a), IL1A (gene 3552); assay: BSK_LPS_IL1a: BioMAP Diversity Plus: LPS Assay for Interleukin-1 alpha (IL1a) Biomarker Activity (AID 2283080); settings: primary human HUVEC with PBMC; actives raise or lower the signal
How it was run: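 Human umbilical vein endothelial cells co-cultured with peripheral blood mononuclear cells were LPS-stimulated and exposed to test chemicals for 24 h. IL-1 alpha was quantified by ELISA, with bidirectional curve fitting against DMSO as the negative control and baseline.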

[10] = read-out: Monocyte Chemoattractant Protein-1 (MCP1), CCL2 (gene 6347); assay: BSK_LPS_MCP1: BioMAP Diversity Plus: LPS Assay for Monocyte Chemoattractant Protein-1 (MCP1) Biomarker Activity (AID 2283081); settings: primary human HUVEC with PBMC; actives raise or lower the signal
How it was run: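 HUVEC plus PBMC co-culture (human primary cells, LPS system) exposed to test chemical for 24 h; MCP-1 measured by ELISA. Bidirectional curve fitting against DMSO baseline; parallel SRB total-protein staining flags overt cytotoxicity.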

[11] = BSK_LPS_PGE2: BioMAP Diversity Plus: LPS Assay for Prostaglandin E2 (PGE2) Biomarker Activity (AID 2283082); settings: primary human HUVEC with PBMC; actives raise or lower the signal;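 on AC50: secreted prostaglandin E2 measured by ELISA in LPS-stimulated co-culture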
How it was run: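 HUVEC plus human PBMC co-culture stimulated with LPS; secreted PGE2 quantified by ELISA 24 h after chemical dosing. Activity fitted bidirectionally against DMSO baseline; parallel SRB staining (0.1% SRB after 10% TCA fixation, 560 nm) flags overt cytotoxicity.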

[12] = read-out: Macrophage colony-stimulating factor (MCSF), CSF1 (gene 1435); assay: BSK_LPS_MCSF: BioMAP Diversity Plus: LPS Assay for Macrophage colony-stimulating factor (MCSF) Biomarker Activity (AID 2283083); settings: primary human HUVEC with PBMC; actives raise or lower the signal
How it was run: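 Human umbilical vein endothelial cells co-cultured with peripheral blood mononuclear cells were exposed to compound for 24 h. M-CSF levels were measured by ELISA, and bidirectional curve fitting used DMSO as the negative control and baseline.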

[13] = read-out: Tissue Factor, F3 (gene 2152); assay: BSK_LPS_TissueFactor: BioMAP Diversity Plus: LPS Assay for Tissue Factor Biomarker Activity (AID 2283084); settings: primary human HUVEC with PBMC; actives raise or lower the signal
How it was run: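 Human umbilical vein endothelial cells co-cultured with peripheral blood mononuclear cells were dosed and stimulated with LPS. Cell-surface CD142 was quantified by ELISA at 24 h. Activity was fitted bidirectionally against DMSO baseline.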

[14] = read-out: Tumor necrosis factor (Homo sapiens) (UniProt P01375); assay: BSK_LPS_TNFa: BioMAP Diversity Plus: LPS Assay for Tumour Necrosis Factor alpha (TNFa) Biomarker Activity (AID 2283085); settings: primary human HUVEC with PBMC; actives raise or lower the signal
How it was run: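 Human umbilical vein endothelial cells co-cultured with PBMC and stimulated with LPS. TNFa was measured by ELISA 24 h after chemical dosing, fitted bidirectionally relative to DMSO.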

[15] = read-out: Vascular cell adhesion molecule 1 (VCAM1), VCAM1 (gene 7412); assay: BSK_LPS_VCAM1: BioMAP Diversity Plus: LPS Assay for Vascular cell adhesion molecule 1 (VCAM1) Biomarker Activity (AID 2283086); settings: primary human HUVEC with PBMC; actives raise or lower the signal
How it was run: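 Human umbilical vein endothelial cells co-cultured with PBMC and stimulated with LPS; VCAM-1 measured by ELISA 24 h after dosing. Bidirectional curve fitting against DMSO baseline; cytotoxicity tracked in parallel by SRB total-protein staining.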

CD38, CD38 (gene 952) = assay: BSK_SAg_CD38: BioMAP Diversity Plus: SAg Assay for CD38 Biomarker Activity (AID 2283087); settings: primary human HUVEC with PBMC; actives raise or lower the signal
How it was run: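 Human HUVEC plus PBMC co-culture stimulated with superantigen; CD38 measured by ELISA 24 h after chemical dosing. Fluorescence read-out, bidirectional fit against DMSO; cytotoxicity tracked in parallel by SRB and Alamar Blue.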

CD69, CD69 (gene 969) = assay: BSK_SAg_CD69: BioMAP Diversity Plus: SAg Assay for CD69 Biomarker Activity (AID 2283089); settings: primary human HUVEC with PBMC; actives raise or lower the signal;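 on AC50: cell surface CD69 protein quantified by ELISA with fluorescence detection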
How it was run: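 Values derive from bidirectional fitting relative to DMSO vehicle. Cells: umbilical vein endothelium plus peripheral blood mononuclear cells, treated 24 h before fluorescent ELISA for CD69.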

[16] = read-out: Monocyte Chemoattractant Protein-1 (MCP1), CCL2 (gene 6347); assay: BSK_SAg_MCP1: BioMAP Diversity Plus: SAg Assay for Monocyte Chemoattractant Protein-1 (MCP1) Biomarker Activity (AID 2283090); settings: primary human HUVEC with PBMC; actives raise or lower the signal
How it was run: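 MCP-1 levels in the endothelial–PBMC SAg co-culture were quantified by ELISA at 24 h post-dosing; both increases and decreases versus DMSO scored. Cytotoxicity monitored by SRB total protein in parallel cultures.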

CD40, CD40 (gene 958) [17] = assay: BSK_SAg_CD40: BioMAP Diversity Plus: SAg Assay for CD40 Biomarker Activity (AID 2283088); settings: primary human HUVEC with PBMC; actives raise or lower the signal
How it was run: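 Human umbilical vein endothelial cells co-cultured with PBMC; CD40 levels measured by ELISA with fluorescence read-out 24 h after chemical dosing. Gain or loss of signal fitted bidirectionally against DMSO baseline.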

Measured: AC50

Chain of Tumor necrosis factor (Homo sapiens) (P01375 whole entry, looked up): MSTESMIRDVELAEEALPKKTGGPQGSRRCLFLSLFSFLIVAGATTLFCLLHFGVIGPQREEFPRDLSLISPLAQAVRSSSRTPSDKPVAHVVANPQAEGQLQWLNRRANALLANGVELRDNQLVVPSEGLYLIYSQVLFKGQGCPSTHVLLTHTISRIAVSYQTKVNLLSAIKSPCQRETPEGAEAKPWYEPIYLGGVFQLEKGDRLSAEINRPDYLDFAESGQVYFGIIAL
Chain of E-selectin (Homo sapiens) (P16581 whole entry, looked up): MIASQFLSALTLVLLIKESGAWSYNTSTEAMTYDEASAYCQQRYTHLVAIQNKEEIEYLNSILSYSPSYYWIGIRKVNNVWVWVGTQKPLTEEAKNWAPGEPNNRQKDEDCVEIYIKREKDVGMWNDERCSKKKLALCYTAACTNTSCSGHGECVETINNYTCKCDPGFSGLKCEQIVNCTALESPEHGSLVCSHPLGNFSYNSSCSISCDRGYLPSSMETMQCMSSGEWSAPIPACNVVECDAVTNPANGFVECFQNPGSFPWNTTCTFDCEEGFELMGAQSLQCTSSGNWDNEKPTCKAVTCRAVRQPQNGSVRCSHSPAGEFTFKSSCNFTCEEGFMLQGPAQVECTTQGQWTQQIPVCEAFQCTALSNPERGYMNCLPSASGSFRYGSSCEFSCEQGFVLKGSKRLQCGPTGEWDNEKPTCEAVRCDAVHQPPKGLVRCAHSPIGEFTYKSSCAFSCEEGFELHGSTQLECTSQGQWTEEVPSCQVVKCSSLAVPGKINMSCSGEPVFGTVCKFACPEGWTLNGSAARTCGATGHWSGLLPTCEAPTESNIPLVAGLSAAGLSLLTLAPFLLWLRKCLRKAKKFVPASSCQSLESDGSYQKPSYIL

FC(F)C(F)(F)OCC(Cn1cncn1)c1ccc(Cl)cc1Cl (stereo unspecified)
active: CD40, CD40 (gene 958) [5] 17.1 µM | [8] 20 µM | [11] 2.52 µM | [12] 30.7 µM | [15] 32.8 µM | CD38, CD38 (gene 952) 20 µM | CD69, CD69 (gene 969) 30 µM
not listed: CD40, CD40 (gene 958) [17]
inactive: all other assays above

Nc1c(Cl)cc([N+](=O)[O-])cc1Cl
not listed: [15]
inactive: all other assays above

CN1COCN(Cc2cnc(Cl)s2)C1=N[N+](=O)[O-]
active: CD40, CD40 (gene 958) [17] 3.79 µM
not listed: [15]
inactive: all other assays above

CCOP(=S)(OCC)Oc1cc(C)nc(C(C)C)n1
active: [14] 20 µM
not listed: [15]
inactive: all other assays above

S=C1NCCN1
inactive: all assays above

CCc1cccc(C)c1N(C(=O)CCl)C(C)COC (stereo unspecified)
active: CD40, CD40 (gene 958) [5] 17.5 µM | [14] 13.1 µM
not listed: [15] | CD69, CD69 (gene 969)
inactive: all other assays above

CCOP(=S)(OCC)SCCSCC
not listed: [15]
inactive: all other assays above
